PubChem BioAssay (NCI)
Compounds without any hit were thinned out: in the full panel of roughly 83,000, 20% have a hit.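 Activity criterion: percent growth below 10, measured after cells in 96-well plates were exposed to a single compound concentration for 48 hours.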 A number with no mark means an inactive call. Activity calls are given as the source filed them.

What follows are molecules tested on OVCAR-4 ovarian (assay: NCI-60 one-dose screen, 48 h (100 = growth as untreated, 0 = no growth, -100 = all killed)). Details: 10 µM unless noted.
For `O=C(/C=C/c1c(-c2ccc(Cl)cc2)nn(-c2ccccc2)c1C(F)(F)F)c1ccc(Cl)cc1`, the growth was 89%. With `O=C1CC(=O)OC(c2ccc([N+](=O)[O-])cc2)O1` the growth was 24.6%. With `Cn1cc(-c2nc(-c3c[nH]c4c(Cl)nccc34)cs2)c2cc(Br)ccc21` the growth was 90.5%. `COc1cc(NC(=O)CSc2nc3ccc(C)cc3c(=O)n2Cc2ccccc2)cc(OC)c1OC` was tested, and the growth was 23.9%. With `N#Cc1c(-c2cccc([N+](=O)[O-])c2)nc(SCC(=O)c2ccc(Cl)cc2)[nH]c1=O` the growth was 102%. With `COc1cc(CC(=O)n2ncc3ccc(N)cc32)cc(OC)c1OC` the growth was 88.4%. In the case of `Oc1ccc(C2c3ccccc3Oc3ccccc32)c2cccnc12`, the growth is reported as 30.6%. Work on `COc1cc(C2C3=C(COC3=O)N(CCO)c3cc4c(cc32)CCC4)cc(OC)c1OC` (configuration not stated) yielded a growth of 23.3%. With `Cc1ccc(-c2nc3ccccn3c2/C=C2/C(=O)Nc3cc(Cl)ccc32)cc1` the growth was 74.7%. `N#CC(C(=O)/C(=N/NC(=O)c1ccccc1O)C(C#N)c1ccccc1)c1ccccc1` (configuration not stated) gave a growth of 58.8%. In the case of `C#Cc1cccc(NC(=O)c2cccc(NC(=O)CCl)c2)c1`, the growth is reported as -38.1% [8.25 µM] (active). `Cc1nc2ccc(Cl)cn2c1-c1nnc(SCc2ccc([N+](=O)[O-])cc2)o1` was tested, and the growth was 32.5%. With `O=C1/C=C/[C@@H](O)[C@@H]2C[C@@H](O)C[C@H]2/C=C/CCC[C@H](CCc2ccc3ncccc3c2)O1` the growth was 14.3%. `COc1ccc(-c2cnc3c(-c4cccc5ncccc45)cnn3c2)cc1` was tested, and the growth was 6.3% (active).

The molecules below were run on SK-OV-3 ovarian in the same assay as above. Details: 10 µM unless noted.
`CC(C)=CCC[C@](C)(O)[C@H]1CC[C@]2(C)[C@@H]1CC[C@@H]1[C@@]3(C)C/C(=C/c4ccccc4)C(=O)C(C)(C)[C@@H]3CC[C@]12C` gave a growth of 97.8%. `O=C1Nc2ccccc2/C1=C\c1c(-c2ccc(F)cc2)nc2ccccn12` gave a growth of 62.7%. Molecule `CC(c1ccccc1)C(C(=O)c1ccccc1)c1ccccc1` (configuration not stated) has a growth of 101%. Molecule `CC(=O)[C@H]1CCC/C=C/[C@@H]2C[C@H](O)C[C@H]2[C@H](O)/C=C/C(=O)O1` has a growth of 23.9%. In the case of `O=C1C=CC(=O)N1c1cccc(Cl)c1`, the growth is reported as 108%. For `COc1cc(/C=C\c2cc(/C=C\c3ccc(O)c(OC)c3)n(C(=O)COc3ccccc3)n2)ccc1O`, the growth was -28.6% (active). Work on `N#C/C(=C\c1cccc(C#N)c1)c1ccccc1` yielded a growth of 105%. `COc1cc2cc(Oc3cccc(NC(=O)Nc4cc(C(F)(F)F)cc(C(F)(F)F)c4)c3)c(C)nc2cc1OC` was tested, and the growth was -1.05% (active). `CCN(c1ccccc1)S(=O)(=O)c1cc([N+](=O)[O-])ccc1Cl` gave a growth of 55.3%. Molecule `Cc1nc2sccn2c1-c1cn2ccsc2n1` has a growth of 94.9%. `Cc1cc(Cl)nc(N(CCNc2ccnc3cc(Cl)ccc23)Cc2ccccn2)n1` gave a growth of 82.9%. `COc1ccc(C(=O)CC#N)cc1` showed a growth of 112%. In the case of `COC(=O)C(CC=O)C(=O)C(=O)Nc1cccc(C(F)(F)F)c1` (configuration not stated), the growth is reported as 93.5%. With `COc1cc(/C=C\c2cc(OC)c(OC)c(OC)c2)cc(N)c1OC` the growth was 92.2%. Work on `CC1(C)NCCC[C@]2(C)[C@H]3CC[C@@H]4[C@H]5[C@H](C(=O)/C=C/c6ccco6)CC[C@]5(CO)CC[C@@]4(C)[C@]3(C)CC[C@@H]12` yielded a growth of 93.1%. `O=C(/C=C/c1c(-c2ccc(Cl)cc2)nn(-c2ccccc2)c1C(F)(F)F)c1ccc(Cl)cc1` gave a growth of 82.7%. With `Cn1cc(-c2csc(-c3c[nH]c4ccccc34)n2)c2ccnc(Cl)c21` the growth was 93.9%. For `O=C1CC(=O)OC(c2ccc([N+](=O)[O-])cc2)O1`, the growth was 89.6%. With `Cn1cc(-c2nc(-c3c[nH]c4c(Cl)nccc34)cs2)c2cc(Br)ccc21` the growth was 95.6%. For `COc1cc(C2C3=C(COC3=O)N(CCO)c3cc4c(cc32)OCO4)cc(OC)c1OC` (configuration not stated), the growth was -24.2% (active). `CC(C)c1ccc(Nc2ccc3c(OCCCN4CCN(C)CC4)cccc3n2)cc1` was tested, and the growth was 99.9%. `COc1cc(NC(=O)CSc2nc3ccc(C)cc3c(=O)n2Cc2ccccc2)cc(OC)c1OC` gave a growth of 40%. In the case of `N#Cc1c(-c2cccc([N+](=O)[O-])c2)nc(SCC(=O)c2ccc(Cl)cc2)[nH]c1=O`, the growth is reported as 95.4%. `COc1cc(CC(=O)n2ncc3ccc(N)cc32)cc(OC)c1OC` showed a growth of 95.6%. `Oc1ccc(C2c3ccccc3Oc3ccccc32)c2cccnc12` showed a growth of 31.4%. `COc1cc(C2C3=C(COC3=O)N(CCO)c3cc4c(cc32)CCC4)cc(OC)c1OC` (configuration not stated) was tested, and the growth was -32.1% (active). In the case of `Cc1ccc(-c2nc3ccccn3c2/C=C2/C(=O)Nc3cc(Cl)ccc32)cc1`, the growth is reported as 94.4%. `CCNc1nc2ccc(Nc3ccnc4cc(Cl)ccc34)cc2[nH]1` gave a growth of 108%. In the case of `N#CC(C(=O)/C(=N/NC(=O)c1ccccc1O)C(C#N)c1ccccc1)c1ccccc1` (configuration not stated), the growth is reported as 45.9%. Molecule `C#Cc1cccc(NC(=O)c2cccc(NC(=O)CCl)c2)c1` has a growth of 56.4% [8.25 µM]. `Cc1c2cc[nH]c(=O)c2c(C)c2c1[nH]c1cc(OCCN3CCN(C)CC3)ccc12` was tested, and the growth was -1.65% (active). `O=C1/C=C/[C@@H](O)[C@@H]2C[C@@H](O)C[C@H]2/C=C/CCC[C@H](CCc2ccc3ncccc3c2)O1` showed a growth of 17.5%. With `COc1ccc(-c2cnc3c(-c4cccc5ncccc45)cnn3c2)cc1` the growth was 24.4%.
